Common to all, as to assay: DAPPL (digital affinity profiling via proximity ligation, sequencing); 10 mM Tris-HCl pH 7.5, 50 mM NaCl, 1 mM DTT, 4% glycerol, room temperature, 30 min; GST-TFs on glutathione beads, 16-mer random dsDNA library, 0.1% formaldehyde crosslink after washing; high values mean tight binding
The target in one assay is T1, FEV (Homo sapiens, UniProt Q99581 1-238).
T1 sequence: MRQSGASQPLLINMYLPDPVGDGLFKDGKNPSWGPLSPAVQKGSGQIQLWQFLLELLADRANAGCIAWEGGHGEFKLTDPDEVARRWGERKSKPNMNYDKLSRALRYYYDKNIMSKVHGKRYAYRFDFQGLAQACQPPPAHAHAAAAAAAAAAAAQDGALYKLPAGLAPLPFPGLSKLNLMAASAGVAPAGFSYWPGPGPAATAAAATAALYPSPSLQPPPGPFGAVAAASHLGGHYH
The following applies: protein: recombinant; tags: N-terminal GST; dsDNA, one strand shown. The procedure, abridged:
(§1)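 Binding signal is given per hexamer as its read frequency for a factor divided by its frequency in the tag-only sample. GST-fused human transcription factors were expressed in yeast, captured on glutathione beads, barcoded with DNA and pooled with that sample, then incubated with 200 nmole of a 16-mer random double-stranded DNA library in Tris/NaCl/DTT/glycerol buffer for 30 min at room temperature. The pools were then washed, crosslinked, proximity-ligated, amplified by PCR and sequenced on an Illumina NextSeq500.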

Another assay addresses ETV5 (Homo sapiens, UniProt P41161 1-510). The following applies: protein: recombinant; tags: N-terminal GST; dsDNA, one strand shown. An outline of the steps:
as §1

In a further assay the target is HSF1 (Homo sapiens, UniProt Q00613 1-529). The settings on record: protein: recombinant; tags: N-terminal GST; chain copies: 3; dsDNA, one strand shown. The procedure, abridged:
as §1

In the next assay the target is T2, SPIC (Homo sapiens, UniProt Q8N5J4 1-248).
T2 sequence: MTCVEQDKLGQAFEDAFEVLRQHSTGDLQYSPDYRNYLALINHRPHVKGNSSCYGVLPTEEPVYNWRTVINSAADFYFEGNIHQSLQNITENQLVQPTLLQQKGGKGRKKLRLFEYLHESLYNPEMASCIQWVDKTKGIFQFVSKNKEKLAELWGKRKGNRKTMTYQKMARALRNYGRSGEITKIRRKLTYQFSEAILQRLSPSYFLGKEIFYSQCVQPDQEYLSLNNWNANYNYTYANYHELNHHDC
The following applies: protein: recombinant; tags: N-terminal GST; dsDNA, one strand shown. The procedure, abridged: as §1

The target of the next assay is ELF4 (Homo sapiens, UniProt Q99607 1-663). The settings on record: protein: recombinant; tags: N-terminal GST; dsDNA, one strand shown. An outline of the steps: as §1
A further assay has as its target T3, ELK4 (Homo sapiens, UniProt P28324-2 1-405).
T3 sequence: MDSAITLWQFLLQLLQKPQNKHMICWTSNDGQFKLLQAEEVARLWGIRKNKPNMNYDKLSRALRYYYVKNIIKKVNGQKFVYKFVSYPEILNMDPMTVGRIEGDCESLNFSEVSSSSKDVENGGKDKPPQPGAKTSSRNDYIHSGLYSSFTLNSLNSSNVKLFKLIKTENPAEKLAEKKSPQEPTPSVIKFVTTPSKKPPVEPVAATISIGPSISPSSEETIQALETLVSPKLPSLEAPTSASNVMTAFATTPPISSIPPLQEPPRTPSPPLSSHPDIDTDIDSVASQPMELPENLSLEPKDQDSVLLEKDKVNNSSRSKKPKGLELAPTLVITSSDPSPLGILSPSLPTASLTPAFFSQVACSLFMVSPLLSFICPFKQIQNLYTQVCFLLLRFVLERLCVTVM
The following applies: protein: recombinant; tags: N-terminal GST; dsDNA, one strand shown. An outline of the steps: as §1

The next assay has as its target T4, ETV2 (Homo sapiens, UniProt O00321 1-342).
T4 sequence: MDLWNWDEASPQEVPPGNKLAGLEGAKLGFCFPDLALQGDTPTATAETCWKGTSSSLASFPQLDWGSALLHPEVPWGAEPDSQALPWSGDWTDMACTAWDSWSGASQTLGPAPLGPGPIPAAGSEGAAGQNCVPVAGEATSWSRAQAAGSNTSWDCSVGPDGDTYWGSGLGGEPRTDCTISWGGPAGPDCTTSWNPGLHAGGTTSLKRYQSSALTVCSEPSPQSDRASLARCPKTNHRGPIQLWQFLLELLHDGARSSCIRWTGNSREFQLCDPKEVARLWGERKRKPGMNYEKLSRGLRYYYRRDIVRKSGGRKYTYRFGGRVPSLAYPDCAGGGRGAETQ
The following applies: protein: recombinant; tags: N-terminal GST; dsDNA, one strand shown. An outline of the steps: as §1

The target of the next assay is T5, ELF3 (Homo sapiens, UniProt P78545 1-371).
T5 sequence: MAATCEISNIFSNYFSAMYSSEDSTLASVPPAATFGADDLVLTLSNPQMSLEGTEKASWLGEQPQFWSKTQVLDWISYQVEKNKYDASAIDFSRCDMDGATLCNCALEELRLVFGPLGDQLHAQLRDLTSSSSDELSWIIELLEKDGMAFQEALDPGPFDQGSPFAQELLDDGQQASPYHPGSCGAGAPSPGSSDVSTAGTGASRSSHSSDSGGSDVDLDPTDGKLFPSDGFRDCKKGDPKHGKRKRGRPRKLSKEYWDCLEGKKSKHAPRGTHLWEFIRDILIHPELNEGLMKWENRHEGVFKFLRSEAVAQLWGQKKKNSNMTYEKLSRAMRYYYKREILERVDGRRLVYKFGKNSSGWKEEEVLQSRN
The following applies: protein: recombinant; tags: N-terminal GST; dsDNA, one strand shown. An outline of the steps: as §1

In another assay the target is CRX (Homo sapiens, UniProt O43186 1-299). The settings on record: protein: recombinant; tags: N-terminal GST; dsDNA, one strand shown. An outline of the steps: as §1
Another assay concerns the target ETV1 (Homo sapiens, UniProt P50549 1-477). The following applies: protein: recombinant; tags: N-terminal GST; dsDNA, one strand shown. An outline of the steps: as §1
The target in another assay is T6, ERF (Homo sapiens, UniProt P50548 1-548).
T6 sequence: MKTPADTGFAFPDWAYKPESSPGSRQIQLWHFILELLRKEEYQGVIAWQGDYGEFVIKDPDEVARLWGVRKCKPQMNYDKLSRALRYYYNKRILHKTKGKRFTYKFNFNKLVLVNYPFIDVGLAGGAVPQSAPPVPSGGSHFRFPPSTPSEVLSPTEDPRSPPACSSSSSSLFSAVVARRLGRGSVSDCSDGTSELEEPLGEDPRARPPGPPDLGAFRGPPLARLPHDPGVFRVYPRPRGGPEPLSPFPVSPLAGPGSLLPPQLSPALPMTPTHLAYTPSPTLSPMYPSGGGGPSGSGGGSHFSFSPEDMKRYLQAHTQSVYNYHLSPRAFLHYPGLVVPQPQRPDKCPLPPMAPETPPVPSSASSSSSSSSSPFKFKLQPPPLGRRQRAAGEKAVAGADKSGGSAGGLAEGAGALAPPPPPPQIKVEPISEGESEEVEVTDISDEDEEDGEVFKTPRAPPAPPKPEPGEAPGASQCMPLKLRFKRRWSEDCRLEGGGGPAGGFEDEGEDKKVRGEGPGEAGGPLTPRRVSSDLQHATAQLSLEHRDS
The settings on record: protein: recombinant; tags: N-terminal GST; dsDNA, one strand shown. The procedure, abridged:
as §1

In a further assay the target is T7, ETV3L (Homo sapiens, UniProt Q6ZN32 1-361).
T7 sequence: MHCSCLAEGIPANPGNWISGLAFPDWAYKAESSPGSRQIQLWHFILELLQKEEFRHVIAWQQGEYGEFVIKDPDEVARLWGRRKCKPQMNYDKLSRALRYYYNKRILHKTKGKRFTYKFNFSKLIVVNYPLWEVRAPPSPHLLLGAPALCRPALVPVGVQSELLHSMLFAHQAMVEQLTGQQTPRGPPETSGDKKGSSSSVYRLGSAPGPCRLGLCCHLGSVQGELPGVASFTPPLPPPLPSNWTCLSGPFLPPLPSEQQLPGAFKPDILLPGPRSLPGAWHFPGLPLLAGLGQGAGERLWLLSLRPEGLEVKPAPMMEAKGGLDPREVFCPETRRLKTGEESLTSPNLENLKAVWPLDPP
The settings on record: protein: recombinant; tags: N-terminal GST; dsDNA, one strand shown. An outline of the steps:
as §1

The target of another assay is T8, ETS2 (Homo sapiens, UniProt P15036 1-469).
T8 sequence: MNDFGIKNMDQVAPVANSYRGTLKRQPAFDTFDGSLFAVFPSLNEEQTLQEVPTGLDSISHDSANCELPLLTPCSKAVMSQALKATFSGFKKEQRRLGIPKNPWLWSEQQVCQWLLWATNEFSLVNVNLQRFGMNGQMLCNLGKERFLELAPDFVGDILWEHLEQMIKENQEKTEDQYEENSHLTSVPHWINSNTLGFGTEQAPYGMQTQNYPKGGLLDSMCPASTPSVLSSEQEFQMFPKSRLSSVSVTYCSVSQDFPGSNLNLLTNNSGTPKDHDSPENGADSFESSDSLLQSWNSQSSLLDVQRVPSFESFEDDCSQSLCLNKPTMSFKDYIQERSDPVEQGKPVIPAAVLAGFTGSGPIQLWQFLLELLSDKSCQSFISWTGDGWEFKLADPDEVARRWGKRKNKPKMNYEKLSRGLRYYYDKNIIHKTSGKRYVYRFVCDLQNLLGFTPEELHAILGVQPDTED
The following applies: protein: recombinant; tags: N-terminal GST; dsDNA, one strand shown. The procedure, abridged:
as §1

A further assay deals with T9, SPDEF (Homo sapiens, UniProt O95238 1-335).
T9 sequence: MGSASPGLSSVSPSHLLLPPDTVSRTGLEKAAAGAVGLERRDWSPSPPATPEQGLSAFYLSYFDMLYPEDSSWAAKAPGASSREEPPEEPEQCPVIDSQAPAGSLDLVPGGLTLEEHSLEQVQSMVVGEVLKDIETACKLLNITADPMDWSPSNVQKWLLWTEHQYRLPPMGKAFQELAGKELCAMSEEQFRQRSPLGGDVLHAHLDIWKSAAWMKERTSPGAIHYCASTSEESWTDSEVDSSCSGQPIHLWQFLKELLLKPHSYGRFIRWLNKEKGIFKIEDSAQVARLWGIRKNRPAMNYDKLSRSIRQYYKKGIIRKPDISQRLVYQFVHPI
The following applies: protein: recombinant; tags: N-terminal GST; dsDNA, one strand shown. The procedure, abridged:
as §1

The target in the next assay is T10, ETV7 (Homo sapiens, UniProt Q9Y603 1-341).
T10 sequence: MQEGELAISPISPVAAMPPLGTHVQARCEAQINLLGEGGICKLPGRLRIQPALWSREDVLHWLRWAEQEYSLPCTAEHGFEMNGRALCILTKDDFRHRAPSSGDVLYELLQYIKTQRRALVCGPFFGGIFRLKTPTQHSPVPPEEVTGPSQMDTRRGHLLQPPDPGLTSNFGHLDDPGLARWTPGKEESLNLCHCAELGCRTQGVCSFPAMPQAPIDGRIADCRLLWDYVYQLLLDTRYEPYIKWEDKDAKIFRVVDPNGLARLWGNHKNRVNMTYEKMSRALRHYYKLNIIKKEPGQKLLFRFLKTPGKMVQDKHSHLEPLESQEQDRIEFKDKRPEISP
The settings on record: protein: recombinant; tags: N-terminal GST; dsDNA, one strand shown. An outline of the steps:
as §1

A further assay has as its target T11, ELF5 (Homo sapiens, UniProt Q9UKW6-2 1-255).
T11 sequence: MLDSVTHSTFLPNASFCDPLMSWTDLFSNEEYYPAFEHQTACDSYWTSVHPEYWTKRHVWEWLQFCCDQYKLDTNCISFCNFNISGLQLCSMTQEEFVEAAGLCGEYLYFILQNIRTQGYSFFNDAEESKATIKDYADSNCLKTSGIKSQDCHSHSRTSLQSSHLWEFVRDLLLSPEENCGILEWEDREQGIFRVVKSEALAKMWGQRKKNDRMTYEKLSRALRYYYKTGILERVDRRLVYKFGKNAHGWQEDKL
The settings on record: protein: recombinant; tags: N-terminal GST; dsDNA, one strand shown. An outline of the steps: as §1

The target of another assay is T12, ETV3 (Homo sapiens, UniProt P41162-2 1-143).
T12 sequence: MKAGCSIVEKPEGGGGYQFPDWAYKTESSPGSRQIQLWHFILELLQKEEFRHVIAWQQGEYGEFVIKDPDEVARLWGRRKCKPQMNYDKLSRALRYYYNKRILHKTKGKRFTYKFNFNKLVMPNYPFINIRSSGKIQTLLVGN
The following applies: protein: recombinant; tags: N-terminal GST; dsDNA, one strand shown. An outline of the steps:
as §1

The next assay concerns the target ETV6 (Homo sapiens, UniProt P41212 1-452). The settings on record: protein: recombinant; tags: N-terminal GST; dsDNA, one strand shown. An outline of the steps:
as §1

Chain of ETV5 (P41161 whole entry): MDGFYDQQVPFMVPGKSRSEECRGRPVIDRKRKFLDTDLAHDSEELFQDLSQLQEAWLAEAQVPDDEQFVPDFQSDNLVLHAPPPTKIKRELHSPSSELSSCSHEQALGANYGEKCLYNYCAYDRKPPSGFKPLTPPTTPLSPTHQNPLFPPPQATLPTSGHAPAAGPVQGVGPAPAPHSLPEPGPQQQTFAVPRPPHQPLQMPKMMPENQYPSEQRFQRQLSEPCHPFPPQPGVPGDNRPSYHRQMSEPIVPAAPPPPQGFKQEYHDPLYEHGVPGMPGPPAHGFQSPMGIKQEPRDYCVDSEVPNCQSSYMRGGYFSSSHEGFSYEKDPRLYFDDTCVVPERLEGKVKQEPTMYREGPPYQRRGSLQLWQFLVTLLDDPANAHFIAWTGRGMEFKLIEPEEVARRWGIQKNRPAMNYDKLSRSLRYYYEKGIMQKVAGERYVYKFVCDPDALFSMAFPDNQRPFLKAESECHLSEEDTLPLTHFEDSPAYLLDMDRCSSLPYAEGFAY
Chain of ETV6 (P41212 whole entry): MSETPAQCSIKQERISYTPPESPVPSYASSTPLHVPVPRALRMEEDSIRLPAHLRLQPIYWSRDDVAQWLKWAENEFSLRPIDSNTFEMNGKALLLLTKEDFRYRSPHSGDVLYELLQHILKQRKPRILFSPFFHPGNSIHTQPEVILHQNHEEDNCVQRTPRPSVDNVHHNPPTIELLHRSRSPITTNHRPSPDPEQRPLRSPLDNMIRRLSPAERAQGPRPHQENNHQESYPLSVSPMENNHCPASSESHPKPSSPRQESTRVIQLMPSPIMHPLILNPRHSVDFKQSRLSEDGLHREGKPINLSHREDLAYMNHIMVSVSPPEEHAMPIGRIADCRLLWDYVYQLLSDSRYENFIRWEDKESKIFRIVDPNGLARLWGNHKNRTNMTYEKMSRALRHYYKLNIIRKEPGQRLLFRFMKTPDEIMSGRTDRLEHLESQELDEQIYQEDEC
Chain of ETV1 (P50549 whole entry): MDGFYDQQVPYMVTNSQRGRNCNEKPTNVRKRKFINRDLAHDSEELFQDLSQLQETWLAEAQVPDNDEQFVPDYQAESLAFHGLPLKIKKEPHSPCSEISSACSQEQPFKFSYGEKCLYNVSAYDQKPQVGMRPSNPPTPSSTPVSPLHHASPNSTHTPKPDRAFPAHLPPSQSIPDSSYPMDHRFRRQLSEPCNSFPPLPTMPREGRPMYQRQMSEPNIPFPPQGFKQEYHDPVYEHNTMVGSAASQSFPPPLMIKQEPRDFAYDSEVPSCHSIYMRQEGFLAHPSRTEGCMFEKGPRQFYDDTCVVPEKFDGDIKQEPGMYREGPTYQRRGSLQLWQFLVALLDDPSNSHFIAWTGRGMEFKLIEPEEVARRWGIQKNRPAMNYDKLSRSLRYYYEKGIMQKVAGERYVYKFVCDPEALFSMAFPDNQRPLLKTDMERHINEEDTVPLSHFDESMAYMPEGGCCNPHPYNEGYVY
Chain of HSF1 (Q00613 whole entry): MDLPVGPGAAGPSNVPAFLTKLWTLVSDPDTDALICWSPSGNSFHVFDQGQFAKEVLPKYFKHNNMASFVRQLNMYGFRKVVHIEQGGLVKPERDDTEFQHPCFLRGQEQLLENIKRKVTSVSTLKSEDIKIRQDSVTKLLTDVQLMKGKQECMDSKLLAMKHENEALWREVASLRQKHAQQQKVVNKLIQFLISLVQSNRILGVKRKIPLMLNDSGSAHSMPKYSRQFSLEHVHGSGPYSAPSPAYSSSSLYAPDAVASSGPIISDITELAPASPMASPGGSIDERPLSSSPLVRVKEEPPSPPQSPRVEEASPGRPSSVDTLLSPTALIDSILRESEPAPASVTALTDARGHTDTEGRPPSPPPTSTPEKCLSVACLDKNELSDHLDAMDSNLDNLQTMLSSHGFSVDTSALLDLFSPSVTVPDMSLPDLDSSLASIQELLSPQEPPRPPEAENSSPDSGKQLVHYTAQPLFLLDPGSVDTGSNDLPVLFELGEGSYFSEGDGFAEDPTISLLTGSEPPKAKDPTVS
Chain of ELF4 (Q99607 whole entry): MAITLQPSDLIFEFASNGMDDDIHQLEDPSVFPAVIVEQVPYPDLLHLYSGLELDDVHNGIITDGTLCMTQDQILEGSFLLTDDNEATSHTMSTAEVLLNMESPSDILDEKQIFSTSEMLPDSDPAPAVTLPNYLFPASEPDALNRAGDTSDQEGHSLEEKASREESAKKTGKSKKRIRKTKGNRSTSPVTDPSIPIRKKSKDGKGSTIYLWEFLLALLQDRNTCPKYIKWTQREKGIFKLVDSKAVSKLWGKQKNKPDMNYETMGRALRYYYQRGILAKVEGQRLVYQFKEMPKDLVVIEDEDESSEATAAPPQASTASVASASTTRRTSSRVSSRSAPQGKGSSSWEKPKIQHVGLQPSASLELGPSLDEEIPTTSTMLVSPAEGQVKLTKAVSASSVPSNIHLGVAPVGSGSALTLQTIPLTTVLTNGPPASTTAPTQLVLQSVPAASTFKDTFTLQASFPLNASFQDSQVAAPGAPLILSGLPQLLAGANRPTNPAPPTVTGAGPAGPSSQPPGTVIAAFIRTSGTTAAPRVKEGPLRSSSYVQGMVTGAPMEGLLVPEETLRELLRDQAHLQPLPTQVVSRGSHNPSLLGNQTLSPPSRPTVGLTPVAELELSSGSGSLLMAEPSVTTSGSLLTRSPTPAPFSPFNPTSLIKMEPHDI
Chain of CRX (O43186 whole entry): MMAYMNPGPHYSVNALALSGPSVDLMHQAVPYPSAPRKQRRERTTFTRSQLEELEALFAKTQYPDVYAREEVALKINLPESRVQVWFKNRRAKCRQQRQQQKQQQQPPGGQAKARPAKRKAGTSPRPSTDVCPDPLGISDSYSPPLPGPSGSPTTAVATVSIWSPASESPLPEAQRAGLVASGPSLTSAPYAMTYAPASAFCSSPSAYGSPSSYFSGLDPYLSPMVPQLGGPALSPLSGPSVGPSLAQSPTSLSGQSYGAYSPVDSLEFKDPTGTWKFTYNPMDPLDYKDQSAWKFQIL

As to TTTTAC, the binding signal in the assay with FEV was 1.37 fold enrichment (6-mer frequency, TF over GST control); with ETV5, 1.36 fold enrichment (6-mer frequency, TF over GST control); with HSF1, 1.37 fold enrichment (6-mer frequency, TF over GST control); in the assay with SPIC, 1.4 fold enrichment (6-mer frequency, TF over GST control); with ELF4, 1.37 fold enrichment (6-mer frequency, TF over GST control); in the assay with ELK4, 1.41 fold enrichment (6-mer frequency, TF over GST control). For the same sequence, the binding signal with ETV2 was 1.37 fold enrichment (6-mer frequency, TF over GST control); with ELF3, 1.4 fold enrichment (6-mer frequency, TF over GST control); in the assay with CRX, 1.51 fold enrichment (6-mer frequency, TF over GST control); with ETV1 it was 1.46 fold enrichment (6-mer frequency, TF over GST control); with ERF, 1.3 fold enrichment (6-mer frequency, TF over GST control); with ETV3L, 1.32 fold enrichment (6-mer frequency, TF over GST control). Further, the binding signal with ETS2 is 1.44 fold enrichment (6-mer frequency, TF over GST control); with SPDEF, 1.32 fold enrichment (6-mer frequency, TF over GST control); with ETV7, 1.52 fold enrichment (6-mer frequency, TF over GST control); with ELF5, 1.27 fold enrichment (6-mer frequency, TF over GST control); with ETV3, 1.45 fold enrichment (6-mer frequency, TF over GST control); with ETV6, 1.33 fold enrichment (6-mer frequency, TF over GST control).

The values above are taken from PMC7862700, “An all-to-all approach to the identification of sequence-specific readers for epigenetic DNA modifications on cytosine”.
